Source: PubChem BioAssay AID1259418 (Broad Institute, 2018)
Among all 3,400 compounds or so, about 840 (25%) were called active. About 11% were inconclusive and are not listed.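 How the source made its calls: active means fitted half-maximal concentration of signal decrease at or below twice the sample's top tested concentration; inconclusive means flat curve between -70 and -30 percent, or poor fit; inactive means flat within 30 percent, signal rise, or potency above limit.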 These entries were drawn from the full list. Potency and affinity values are given separately.

assay: T. gondii growth inhibition with IFN-gamma, dose response, cell-based, ME49Luc, HeLa, luciferase, 72 h (AID 1259418); settings: T. gondii ME49Luc in IFN-y HeLa, active compounds read low, -100% = high-dose IFN-γ control wells; at 19.5 µM unless noted

Structure (SMILES)	max activity
CCc1nc(OCC(=O)Nc2cccc(OC)c2)c2ccccc2n1	13.8% [at 0.16 µM] (inactive)
O=C(CCCCCn1c(=S)[nH]c2cc3c(cc2c1=O)OCO3)N1CCC(O)(c2cccc(C(F)(F)F)c2)CC1	-29.1% [at 10 µM] (inactive)
CCCn1c(=S)[nH]c2cc(C(=O)N3CCC(O)(c4cccc(C(F)(F)F)c4)CC3)ccc2c1=O	18.8% [at 0.16 µM] (inactive)
O=C(c1ccc2c(=O)n(CCC3=CCCCC3)c(=S)[nH]c2c1)N1CCC(O)(c2cccc(C(F)(F)F)c2)CC1	-24.9% [at 10 µM] (inactive)
Cc1cccc(C2=NC3(CCN(C(=O)c4ccc(C(C)(C)C)cc4)CC3)NC2=O)c1	16.7% [at 2.6 µM] (inactive)
COc1ccccc1-c1nc(Cn2nnc(-c3nc(-c4ccccn4)no3)c2C)c(C)o1	50.4% (inactive)
C=CCN1C(=O)CC[C@H]2[C@@H]1CCN2S(=O)(=O)CC	48.3% (inactive)
Cc1ccc(CSc2ccc(-c3sc(-c4ccc(F)cc4)nc3C)nn2)cc1	12.3% [at 0.16 µM] (inactive)
Cc1cc(C)c2c(=O)n(Cc3nc(-c4ccc(C(C)C)cc4)oc3C)c(=O)n(-c3ccccc3)c2n1	-13.2% [at 5 µM] (inactive)
CCCN1CCc2nc(SCc3nc(-c4cccc(Cl)c4)oc3C)[nH]c(=O)c2C1	10.2% [at 0.68 µM] (inactive)
COCC1COCCC12CCN(C(=O)c1ccc(C)nc1)CC2 (configuration not stated)	18.7% (inactive)
Cc1ccc(NC(=O)N2CCc3nc(-c4ccccc4)sc3C2)cc1C	-7.49% [at 2.6 µM] (inactive)
Cc1cccc(-c2nc(Cn3nnc(-c4nc(-c5cccc(C(F)(F)F)c5)no4)c3C)c(C)o2)c1	8.75% [at 1.35 µM] (inactive)
O=C(Nc1ccc(-c2nc(-c3ccccc3)co2)cc1)Nc1ccc2c(c1)OCO2	19.1% [at 0.16 µM] (inactive)
Cc1ccccc1NC(=O)CN1CCC2(CC1)N=C(c1ccc(Cl)cc1)C(=O)N2	-13.7% [at 1.35 µM] (inactive)
O=C(NCCc1c[nH]c2ccccc12)C1CCN(c2ncnc3c2oc2ccccc23)CC1	11.9% [at 0.68 µM] (inactive)
COc1ccc(-n2ncc3c(NC4CCCCCCCCCCC4)ncnc32)cc1	21.4% [at 1.35 µM] (inactive)
COc1ccc(-c2nc(N3CCN(c4ccc(F)cc4)CC3)c3ccccc3n2)cc1	13.7% [at 10 µM] (inactive)
CCn1nnc2c(NCCSc3c[nH]c4ccccc34)ncnc21	-13.5% [at 0.68 µM] (inactive)
Cc1cccc(-c2nc(CSc3nc4c(c(=O)[nH]3)CN(Cc3ccc(Cl)cc3)CC4)c(C)o2)c1	23.2% [at 0.16 µM] (inactive)
COc1ccccc1CNC1=NCCNC12CCN(S(=O)(=O)c1cccs1)CC2	-16.5% [at 0.68 µM] (inactive)
CCc1ccc(S(=O)(=O)N2CCC3(CC2)NCCN=C3NCc2ccccc2OC)cc1	11.2% [at 0.16 µM] (inactive)
O=S(=O)(c1ccc(Cl)s1)N1CCC2(CC1)NCCN=C2NC1CCCC1	13.4% (inactive)
O=S(=O)(c1cccs1)N1CCC2(CC1)NCCN=C2NCc1ccccc1F	-35.7% (inactive)

Structure (SMILES)	max activity
COC[C@H]1CN(CC2CC2)C[C@@]12CCN(CCc1ccccc1)C2	24% (inactive)
CCCN1CCc2nc(SCc3nc(-c4ccc(OC)cc4OC)oc3C)[nH]c(=O)c2C1	66.7% (inactive)
COc1ccc(-c2nc(Nc3ccc(C)c(C)c3)c3ccccc3n2)cc1	21.6% [at 0.16 µM] (inactive)
CC1(C)C2CCC1(CS(=O)(=O)O)C(=O)/C2=C\c1ccc(/C=C2/C(=O)C3(CS(=O)(=O)O)CCC2C3(C)C)cc1	14.9% (inactive)
CCn1c(C2CCCN(C(=O)CCN3CCCCCC3=O)C2)nn(C)c1=O (configuration not stated)	20.9% (inactive)
CN1C(=O)CCc2cc(NC(=O)c3ccnn3C)ccc21	26.8% (inactive)
Cc1cc2cc(CNc3ncnc4c3nnn4C)ccc2[nH]1	9.49% [at 10 µM] (inactive)
COc1ccc(C)cc1NC(=O)Nc1ccc(-c2nc(-c3cccc(Br)c3)co2)cc1	-11.7% [at 0.35 µM] (inactive)
CC1CCCCN1CCNS(=O)(=O)c1cc(-c2nc(C(C)(C)C)cs2)cs1 (configuration not stated)	-20.5% (inactive)
COc1ccc(-c2nc(N3CCC(Cc4ccccc4)CC3)c3ccccc3n2)cc1	16.4% (inactive)
Cc1ccc(-c2coc(-c3ccc(NC(=O)Cc4cccs4)cc3)n2)cc1	-53.8% [at 0.68 µM] (inactive)
COc1cccc(CNC2=NCCNC23CCN(S(=O)(=O)c2ccc(C(C)C)cc2)CC3)c1	-13.5% [at 0.35 µM] (inactive)
Cc1nc(CCNC(=O)[C@H]2CCCN2S(=O)(=O)c2ccc(C(C)(C)C)cc2)cs1	7.93% [at 5 µM] (inactive)
CCCCC(=O)N1CCC(C(=O)NCCc2csc(-c3ccccc3)n2)CC1	6.78% [at 2.6 µM] (inactive)
CCc1nc(OCC(=O)Nc2ccc3c(c2)OCO3)c2ccccc2n1	23.2% [at 10 µM] (inactive)
CCOC(=O)C1CCCN(S(=O)(=O)c2cc(-c3nc(C)c(C)s3)sc2C)C1 (configuration not stated)	14.9% [at 0.16 µM] (inactive)
COc1ccc2c(c1)NC1(CCN(C(=O)c3ccc(C(C)(C)C)cc3)CC1)c1cccn1-2	-6.3% [at 0.35 µM] (inactive)
CN1C(=O)CCc2cc(NC(=O)C3CCCO3)ccc21 (configuration not stated)	17.1% (inactive)
COc1cccc(-c2nc(CN(c3ccc(C)cc3)S(=O)(=O)c3cccs3)c(C)o2)c1OC	2.85% (inactive)
CCOc1ccc(N(Cc2nc(-c3ccccc3OCC)oc2C)S(=O)(=O)c2cccs2)cc1	8.57% [at 10 µM] (inactive)
COc1ccc(N(Cc2nc(-c3ccccc3)oc2C)S(=O)(=O)c2cccs2)cc1	14.6% (inactive)
COc1ccccc1-c1nc(Cn2nnc(-c3nc(-c4ccc(SC)cc4)no3)c2C)c(C)o1	10.9% [at 0.16 µM] (inactive)
CCOc1ccc(NC(=O)Nc2ccc(-c3nc(-c4cc(C)ccc4C)co3)cc2)cc1	-9.48% [at 1.35 µM] (inactive)
